Assay results as given in PubChem BioAssay (NCATS).
Records with an inconclusive call do not appear. A call without a number means that no potency is given here. Activity calls are given as the source filed them. Unless noted, calls follow the shape of the dose curve; as a rule, active = well fitted curve in the direction sought with a large enough effect; inconclusive = small, poorly fitted or top-dose-only effect, or another doubt; inactive = no such curve, though single readings can be large; an effect the other way counts as inactive or inconclusive.

Key:
[1] = molecular target: Cytochrome P450 3A4 (Homo sapiens) (UniProt P08684); assay: qHTS for inhibitors of CYP3A4 against the NCATS DSHEA and TCM libraries (AID 1919971);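 also: inhibition lowers luminescence from luciferin made by CYP3A4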
Cytochrome P450 3A4 (Homo sapiens), sequence (P08684 whole entry, looked up): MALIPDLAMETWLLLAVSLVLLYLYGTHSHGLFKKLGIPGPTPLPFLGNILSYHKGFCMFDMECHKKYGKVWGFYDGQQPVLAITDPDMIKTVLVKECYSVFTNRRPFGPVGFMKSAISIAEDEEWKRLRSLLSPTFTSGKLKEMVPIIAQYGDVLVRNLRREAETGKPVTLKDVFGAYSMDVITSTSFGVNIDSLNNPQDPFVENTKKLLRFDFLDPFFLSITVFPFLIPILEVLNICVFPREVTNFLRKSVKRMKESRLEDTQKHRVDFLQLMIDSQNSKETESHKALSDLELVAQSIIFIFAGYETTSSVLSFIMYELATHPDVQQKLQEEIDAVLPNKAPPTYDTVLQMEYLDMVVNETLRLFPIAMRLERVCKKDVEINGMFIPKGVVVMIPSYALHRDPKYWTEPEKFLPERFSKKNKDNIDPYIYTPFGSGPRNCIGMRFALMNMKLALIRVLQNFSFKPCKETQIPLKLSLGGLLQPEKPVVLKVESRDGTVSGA
Outline: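 Light output from converted D-luciferin reports remaining CYP activity. Compounds preincubate with enzyme and substrate for 15 min; NADPH regeneration (1x final) runs the reaction for 30-45 min.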

[2] = molecular target: Cytochrome P450 1A2 (Homo sapiens) (UniProt P05177); assay: qHTS for inhibitors of CYPIA2 against the NCATS DSHEA and TCM libraries (AID 1919976);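 also: light from luciferin formed by CYP1A2 from a pro-luciferin substrate; series mostly up to about 37 µM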
Cytochrome P450 1A2 (Homo sapiens), sequence (P05177 whole entry, looked up): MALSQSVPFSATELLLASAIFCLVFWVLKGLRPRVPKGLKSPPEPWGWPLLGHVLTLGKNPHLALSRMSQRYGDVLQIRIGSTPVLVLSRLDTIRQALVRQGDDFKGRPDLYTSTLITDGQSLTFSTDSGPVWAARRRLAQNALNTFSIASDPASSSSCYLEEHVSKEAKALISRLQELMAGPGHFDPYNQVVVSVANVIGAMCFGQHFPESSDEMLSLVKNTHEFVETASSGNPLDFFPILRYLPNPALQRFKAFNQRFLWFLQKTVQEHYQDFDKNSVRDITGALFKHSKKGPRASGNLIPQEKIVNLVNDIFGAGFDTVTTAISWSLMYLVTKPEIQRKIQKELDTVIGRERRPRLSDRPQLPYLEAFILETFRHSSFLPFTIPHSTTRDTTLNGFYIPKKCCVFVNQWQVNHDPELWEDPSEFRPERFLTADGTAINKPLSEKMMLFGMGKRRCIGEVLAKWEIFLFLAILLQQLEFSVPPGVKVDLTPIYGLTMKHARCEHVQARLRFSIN
Outline: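 In this quantitative HTS, inhibition of recombinant human CYP1A2 was measured as loss of luciferin-derived luminescence. Turnover ran 30-45 min at RT after NADPH regeneration solution was added.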

[3] = molecular target: Lysosomal acid glucosylceramidase (Homo sapiens) (UniProt P04062); assay: Glucocerebrosidase-p2 (AID 348; in the data active = potency below about 10 µM; also: potency is read from the fitted curve at half-maximal effect); settings: purified GBA, blue fluorogenic substrate, 40 min
Lysosomal acid glucosylceramidase (Homo sapiens), sequence (P04062 whole entry, looked up): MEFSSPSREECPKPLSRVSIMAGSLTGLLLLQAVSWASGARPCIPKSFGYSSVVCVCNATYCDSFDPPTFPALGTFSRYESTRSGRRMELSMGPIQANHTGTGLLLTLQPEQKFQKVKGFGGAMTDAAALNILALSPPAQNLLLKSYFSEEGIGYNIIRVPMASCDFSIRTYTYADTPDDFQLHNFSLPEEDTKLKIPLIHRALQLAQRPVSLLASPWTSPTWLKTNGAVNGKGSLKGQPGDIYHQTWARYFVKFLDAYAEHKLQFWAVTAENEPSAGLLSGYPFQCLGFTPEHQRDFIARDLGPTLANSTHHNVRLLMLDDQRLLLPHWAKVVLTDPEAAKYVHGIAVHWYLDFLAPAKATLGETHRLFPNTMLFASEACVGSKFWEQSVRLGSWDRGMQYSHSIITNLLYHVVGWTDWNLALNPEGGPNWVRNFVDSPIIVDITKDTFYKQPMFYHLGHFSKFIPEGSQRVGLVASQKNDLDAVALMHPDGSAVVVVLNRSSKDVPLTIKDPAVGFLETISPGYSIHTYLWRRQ
Outline: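 Compounds titrated from 0.6 nM upwards against 0.2 nM enzyme in pH 5.9 citric acid/KH2PO4, taurocholate, tween-20; blue fluorogenic substrate 80 uM, 40 min room temperature, stopped and read Ex 365/Em 440 for AC50.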

[4] = Primary qHTS for inhibitors of nuclear receptor binding SET domain protein 2 (NSD2) in an isogenic RCH-ACV NSD2 p.E1099K mutant (9B) (AID 1645876); also: nearly all actives have a fitted effect of over 70% in size
[5] = molecular target: Endonuclease 4 (Escherichia coli (strain K12)) (UniProt P0A6C1); assay: Counterscreen for APE1 Inhibitors: qHTS Validation Assay for Inhibitors of Endonuclease IV (AID 1708)
Outline: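 Enzymatic AP-site incision assay using a double-stranded THF substrate labelled with TAMRA and BHQ-2; released fluorescence signals activity. Enzyme 2 nM, substrate 50 nM, 15 min compound preincubation.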

[6] = molecular target: Ferritin light chain (Equus caballus) (UniProt P02791); assay: qHTS Validation Assay for Identification of Novel General Anesthetics (AID 2323); also: series mostly up to about 77 µM
Ferritin light chain (Equus caballus), sequence (P02791 2-175 limits assumed): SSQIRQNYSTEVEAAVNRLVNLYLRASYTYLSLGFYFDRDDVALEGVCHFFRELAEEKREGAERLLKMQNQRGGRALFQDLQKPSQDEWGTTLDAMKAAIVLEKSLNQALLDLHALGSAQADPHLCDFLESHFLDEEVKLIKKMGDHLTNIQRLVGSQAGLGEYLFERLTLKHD
Outline: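 10 uM horse-spleen apoferritin + 1-AMA (50% saturated, PBS); cpd pin-transferred, 10 min RT. Ex 380/Em 535 nm endpoint. Activity normalized between free 1-AMA and 1-AMA/apoferritin; 4-parameter Hill fit of concentration-response.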

[7] = molecular target: RecQ-like DNA helicase BLM (Homo sapiens) (UniProt P54132); assay: qHTS Validation Assay for Inhibitors of Bloom's syndrome helicase (BLM) (AID 2364)
RecQ-like DNA helicase BLM (Homo sapiens), sequence (P54132 whole entry, looked up): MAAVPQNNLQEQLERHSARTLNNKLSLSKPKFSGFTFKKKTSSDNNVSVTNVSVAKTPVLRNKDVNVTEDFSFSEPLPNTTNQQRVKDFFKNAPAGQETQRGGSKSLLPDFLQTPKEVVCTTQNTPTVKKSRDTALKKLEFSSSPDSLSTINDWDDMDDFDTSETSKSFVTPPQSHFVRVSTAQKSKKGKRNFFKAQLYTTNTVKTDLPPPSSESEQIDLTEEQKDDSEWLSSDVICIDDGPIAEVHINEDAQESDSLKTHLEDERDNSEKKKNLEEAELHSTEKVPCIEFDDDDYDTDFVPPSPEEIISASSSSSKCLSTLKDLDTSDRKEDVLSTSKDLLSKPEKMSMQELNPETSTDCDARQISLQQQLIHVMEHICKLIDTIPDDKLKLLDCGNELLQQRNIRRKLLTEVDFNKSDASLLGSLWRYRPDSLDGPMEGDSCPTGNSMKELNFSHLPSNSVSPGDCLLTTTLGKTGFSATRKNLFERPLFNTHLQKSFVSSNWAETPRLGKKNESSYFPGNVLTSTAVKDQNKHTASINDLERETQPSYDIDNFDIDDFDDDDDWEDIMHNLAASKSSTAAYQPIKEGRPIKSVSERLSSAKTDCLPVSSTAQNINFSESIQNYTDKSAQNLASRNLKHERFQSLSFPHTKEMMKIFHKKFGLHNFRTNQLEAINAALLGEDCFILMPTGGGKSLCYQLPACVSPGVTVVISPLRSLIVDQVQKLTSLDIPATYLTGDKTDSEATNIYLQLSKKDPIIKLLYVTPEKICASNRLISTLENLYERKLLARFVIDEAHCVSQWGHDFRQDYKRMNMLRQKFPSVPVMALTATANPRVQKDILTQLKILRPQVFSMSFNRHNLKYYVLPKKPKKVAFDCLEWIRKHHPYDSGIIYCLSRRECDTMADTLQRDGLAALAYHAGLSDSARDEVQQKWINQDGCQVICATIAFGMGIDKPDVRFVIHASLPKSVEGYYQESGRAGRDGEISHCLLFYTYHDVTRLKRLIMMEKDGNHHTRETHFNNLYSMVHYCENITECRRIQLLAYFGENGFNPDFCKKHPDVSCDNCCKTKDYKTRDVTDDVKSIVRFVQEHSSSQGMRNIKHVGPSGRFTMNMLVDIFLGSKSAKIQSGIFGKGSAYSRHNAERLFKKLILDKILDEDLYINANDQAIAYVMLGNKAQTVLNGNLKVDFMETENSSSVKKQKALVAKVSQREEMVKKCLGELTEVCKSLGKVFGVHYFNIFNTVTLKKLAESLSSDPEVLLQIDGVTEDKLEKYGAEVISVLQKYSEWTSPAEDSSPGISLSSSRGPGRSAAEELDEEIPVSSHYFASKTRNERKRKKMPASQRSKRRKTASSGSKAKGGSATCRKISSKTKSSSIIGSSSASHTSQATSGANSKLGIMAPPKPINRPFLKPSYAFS
Outline: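 Forked 20-bp duplex substrate (200 nM, TAMRA/BHQ-2) plus 2 mM ATP added after 15 min compound preincubation with 50 nM enzyme, pH 8.0, poly(dI-dC) 2.5 ug/ml. Strand separation followed by fluorescence (525/598 nm) over 2 h, normalized to enzyme-free and DMSO controls.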

[8] = Quantitative high throughput screen for delayed death inhibitors of the malarial parasite plastid, 48 hour incubation (AID 488752); also: nearly all actives have a fitted effect of over 65% in size
Outline: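 One parasite generation (48 h, 37 C, 5% CO2) of luciferase-reporter P. falciparum in erythrocytes is run with test compound; decreased luminescence indicates inhibited growth.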

[9] = qHTS assay for small molecule antagonists of peroxisome proliferator-activated receptor delta signaling (AID 588535; active = well fitted inhibition curve with a large enough effect in the signal ratio, with a control signal flat, not every such curve was filed as active; the % refers to the signal ratio;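 as to max response: cells co-treated with a PPAR-delta agonist as stimulator during compound exposure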); settings: HEK293T PPARd-UAS-bla, beta-lactamase FRET ratio, 18 h; 460 nm channel
Outline: (§1)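 Cell-based beta-lactamase assay in antagonist mode: 4000 HEK293T PPAR-delta-UAS-bla cells per well, 5 hr preincubation then 18 hr compound incubation at 37 C. IC50 obtained by Hill equation fitting.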

[10] = molecular target: Peroxisome proliferator-activated receptor delta (Homo sapiens) (UniProt Q03181); assay: as above
Outline: as §1

[11] = molecular target: Vitamin D3 receptor (Homo sapiens) (UniProt P11473); assay: qHTS assay for small molecule antagonists of vitamin D receptor signaling (AID 588541; calls by dose curve;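 also: receptor activated by calcitriol during compound treatment; series mostly up to about 77 µM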)
Vitamin D3 receptor (Homo sapiens), sequence (P11473 whole entry, looked up): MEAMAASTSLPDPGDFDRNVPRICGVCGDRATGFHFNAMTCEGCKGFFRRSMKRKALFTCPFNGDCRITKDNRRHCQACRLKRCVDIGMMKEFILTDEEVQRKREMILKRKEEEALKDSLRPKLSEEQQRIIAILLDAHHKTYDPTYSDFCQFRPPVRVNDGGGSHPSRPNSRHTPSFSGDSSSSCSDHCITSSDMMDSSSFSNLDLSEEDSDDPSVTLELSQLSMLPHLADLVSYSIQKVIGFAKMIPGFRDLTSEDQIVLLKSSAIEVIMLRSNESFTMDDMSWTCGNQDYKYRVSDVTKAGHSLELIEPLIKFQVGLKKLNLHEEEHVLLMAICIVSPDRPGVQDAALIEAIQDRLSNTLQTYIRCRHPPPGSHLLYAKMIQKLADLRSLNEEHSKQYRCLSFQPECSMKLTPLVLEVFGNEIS
Outline: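 Antagonist-mode beta-lactamase reporter assay: HEK293T VDR-UAS-bla cells were exposed to titrated compound alongside 1-alpha,25-dihydroxyvitamin D3 at 3 nM final for 16 h. Values were normalized to the 50 nM agonist control and DMSO basal, with IC50 and efficacy from Hill equation fits.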

[12] = molecular target: Vitamin D3 receptor (Homo sapiens) (UniProt P11473); assay: qHTS assay for small molecule agonists of vitamin D receptor signaling (AID 588543; calls by dose curve)
Outline: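 β-lactamase reporter, VDR-UAS-bla HEK293T, agonist mode. Cells plated 5 h at 37 °C, compound titration 16 h at 37 °C, CCF4 dye 2 h RT, ratio 460/530 nm. Hill fit → EC50, efficacy vs 50 nM 1α,25-(OH)2D3.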

[13] = molecular target: Thyroid hormone receptor beta (Homo sapiens) (UniProt P10828); assay: qHTS assay for small molecule antagonists of thyroid hormone receptor beta signaling (AID 588547; active = well fitted inhibition curve with a large enough effect in the signal ratio, with a control signal flat, not every such curve was filed as active; the % refers to the signal ratio;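 also: cells stimulated with 0.4 nM T3 agonist during compound exposure; series mostly up to about 77 µM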); settings: TR-UAS-bla HEK293, beta-lactamase ratio, antagonist mode, 18 h
Outline: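 Inhibition of T3-driven (0.4nM final) beta-lactamase reporter activity was measured over 0.59 nM to 92 uM compound after 18 h at 37 C. The cells were GripTite HEK293 TR-UAS-bla in charcoal/dextran-stripped serum, with CCF4 ratio read-out and IC50 from Hill fits.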

[14] = molecular target: Nuclear receptor subfamily 1 group I member 2 (Rattus norvegicus) (UniProt Q9R1A7); assay: qHTS assay for small molecule activators of the rat pregnane X receptor (rPXR) signaling pathway (AID 651751; call rule not given here); settings: rPXR reporter cells, luciferase (One-Glo), 24 h
[15] = qHTS assay for small molecule activators of the human pregnane X receptor (PXR) signaling pathway (AID 720659; call rule not given here)
[16] = qHTS for differential inhibitors of proliferation of Plasmodium falciparum line 7G8 (AID 1815);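 also: parasite growth measured after three days of incubation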
[17] = qHTS for differential inhibitors of proliferation of Plasmodium falciparum line GB4 (AID 1816); settings: Potency: Plasmodium falciparum GB4 proliferation inhibition;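 also: parasite growth measured after 72 h incubation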
[18] = molecular target: Voltage-gated inwardly rectifying potassium channel KCNH2 (Homo sapiens) (UniProt Q12809); assay: qHTS Assay for Small Molecule Inhibitors of the Human hERG Channel Activity (AID 588834);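 also: top concentration of the series differs between compounds; lower thallium flux fluorescence means stronger hERG block; nearly all actives have a fitted effect of over 50% in size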
Voltage-gated inwardly rectifying potassium channel KCNH2 (Homo sapiens), sequence (Q12809 whole entry, looked up): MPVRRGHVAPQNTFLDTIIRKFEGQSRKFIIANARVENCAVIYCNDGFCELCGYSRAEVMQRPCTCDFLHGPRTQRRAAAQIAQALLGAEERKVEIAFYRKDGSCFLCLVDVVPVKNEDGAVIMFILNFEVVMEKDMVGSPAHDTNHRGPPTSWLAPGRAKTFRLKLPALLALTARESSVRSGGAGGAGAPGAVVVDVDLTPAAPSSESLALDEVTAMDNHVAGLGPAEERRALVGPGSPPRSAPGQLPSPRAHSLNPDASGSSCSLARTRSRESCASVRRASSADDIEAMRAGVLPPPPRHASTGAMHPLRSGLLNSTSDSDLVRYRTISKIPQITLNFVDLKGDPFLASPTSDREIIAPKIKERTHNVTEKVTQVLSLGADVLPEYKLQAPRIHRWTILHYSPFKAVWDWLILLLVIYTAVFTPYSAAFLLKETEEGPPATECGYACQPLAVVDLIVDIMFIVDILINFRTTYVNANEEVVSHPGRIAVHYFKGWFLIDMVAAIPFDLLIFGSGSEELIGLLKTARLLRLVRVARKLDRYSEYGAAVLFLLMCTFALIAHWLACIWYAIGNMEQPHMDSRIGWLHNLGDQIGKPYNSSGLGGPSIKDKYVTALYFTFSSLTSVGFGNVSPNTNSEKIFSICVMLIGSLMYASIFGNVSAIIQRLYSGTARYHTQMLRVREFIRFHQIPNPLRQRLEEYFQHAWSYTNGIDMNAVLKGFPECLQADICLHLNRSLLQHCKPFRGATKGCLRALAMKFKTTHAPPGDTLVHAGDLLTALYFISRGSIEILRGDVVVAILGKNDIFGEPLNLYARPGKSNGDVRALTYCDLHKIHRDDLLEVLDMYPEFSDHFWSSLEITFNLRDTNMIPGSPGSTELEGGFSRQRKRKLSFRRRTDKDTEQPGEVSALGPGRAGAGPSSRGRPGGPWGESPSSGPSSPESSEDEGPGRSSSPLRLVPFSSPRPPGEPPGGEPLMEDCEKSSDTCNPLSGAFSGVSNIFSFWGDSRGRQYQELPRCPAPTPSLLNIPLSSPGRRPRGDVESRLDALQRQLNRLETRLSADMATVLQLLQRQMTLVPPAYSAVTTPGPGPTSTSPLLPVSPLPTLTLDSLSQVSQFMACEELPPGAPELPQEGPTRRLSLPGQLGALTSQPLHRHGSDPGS
Outline: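 Concentration-response qHTS measuring drop in thallium-sensitive dye signal. U2OS cells carrying BacMam hERG; compound exposure ~10 min, then stimulation buffer and 2 min read at 1 sec intervals.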

[19] = molecular target: Pyruvate kinase PKM (Homo sapiens) (UniProt P14618); assay: qHTS Assay for Inhibitors of Human Muscle Pyruvate Kinase (AID 958); settings: purified human PKM enzyme activity
Outline: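 Enzyme was run at intermediate activity so both inhibitors and activators could be detected. ATP formed from ADP and PEP by 0.1 nM human PKM2 during a 1 h room-temperature incubation was quantified by coupled luciferase luminescence.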

[20] = molecular target: Pyruvate kinase (Leishmania mexicana) (UniProt Q27686); assay: qHTS Validation Assay for Activators of Leishmania Mexicana Pyruvate Kinase (AID 959)
Outline: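 Substrate mix (0.5 mM PEP, 0.1 mM ADP, 7 mM MgCl2, 50 mM KCl, pH 7.2 imidazole) received compound by pin tool, then 0.2 nM LmPYK E451W. After 1 h at room temperature, PKLight was added and luminescence measured.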

## CC/C=C\C/C=C\C/C=C\C/C=C\C/C=C\CCCCCC(=O)O
[1]
  outcome: inactive
[2]
  outcome: inactive

## C[C@@H](C[C@H](N)C(=O)O)C(=O)O
[3]
  Potency: > 11.4 µM (inactive)

## CNC(=O)[C@H]1O[C@@H](n2cnc3c(NCc4cccc(I)c4)nc(Cl)nc32)[C@H](O)[C@@H]1O
[4]
  Potency: inactive

## NCCNS(=O)(=O)c1cccc2cnccc12
[5]
  Potency: inactive
[6]
  outcome: inactive
[7]
  Potency: inactive
[8]
  Potency: inactive

## CC(C)=CCC/C(C)=C/CC/C(C)=C/CO
[9]
  max response: -3.54%
[10]
  outcome: inactive
[11]
  Potency: inactive
[12]
  outcome: inactive
[13]
  activity change % (negative = inhibition): 1.19% (inactive)
[14]
  max response: -1.6% (inactive)
[15]
  outcome: inactive

## C[N+](C)(C)CCC(=O)c1cccc2ccccc12
[16]
  Potency: inactive
[17]
  Potency: inactive
[18]
  Potency: inactive

## Cc1cccc(/C=C\c2ccccc2)n1
[19]
  Potency: 15.8 µM (active)
[20]
  Potency: inactive
